PubChem BioAssay (EPA / NIEHS)
Inconclusive results are not listed. The source made the active and inactive calls. How the source made its calls: active means hit-call score of the fitted dose curve at least 0.9, where 1 is the maximum; inconclusive means response in the unintended direction; inactive means score below 0.9.

Read-out: xenobiotic metabolism (CYP1A2), CYP1A2 (gene 1544)
Assay: CLD_CYP1A2_6hr: CellzDirect (CLD) Gene Expression Assay for xenobiotic metabolism (CYP1A2) at 6 hours (AID 2283663);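 on AC50: potency is for induction meaning a rise in mRNA above DMSO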
Protocol: CLD_6hr is a cell-based, multiplexed-readout assay that uses hepatocyte, a human liver primary cell, with measurements taken at 6 hours after chemical dosing in a 96-well plate.CLD_CYP1A2_6hr is one of 16 assay component(s) measured or calculated from the CLD_6hr assay. It is designed to make measurements of mRNA induction, a form of inducible reporter, as detected with chemiluminescence signals by Quantitative Nuclease Protection Assay (qNPA) technology.Data from the assay component CLD_CYP1A2_6hr was analyzed at the endpoint, CLD_CYP1A2_6hr, in the positive analysis fitting direction relative to DMSO as the negative control and baseline of activity. Using a type of inducible reporter, gain-of-signal activity can be used to understand changes in the reporter gene as they relate to the gene CYP1A2. Furthermore, this assay endpoint can be referred to as a primary readout. To generalize the intended target to other relatable targets, this assay endpoint is annotated to the cyp intended target family, where subfamily is xenobiotic metabolism.
Human hepatocyte cultures were treated daily for two consecutive days with fresh dosing solutions containing appropriate concentrations of the 320 ToxCast chemicals (chemical identities were blinded to CellzDirect and other ToxCast collaborators), vehicle control (0.2% DMSO), and positive control inducers as summarized in Table 1. Due to the large number of treatment groups and chemicals examined, the ToxCast chemicals were divided into two groups (spanning two independent cultures of hepatocytes from separate donor preparations (Hu778: ToxCast plates 1 and 2; Hu776: ToxCast plates 3 and 4). Each preparation of human hepatocyte cultures was treated with respective vehicle control, medium only control, set of six positive controls/reference chemicals for the five hepatic receptor pathways, and a subset of eight of the ToxCast chemicals (indoxacarb, pyrithiobac-sodium, norflurazon, cyhalofop-butyl, methomyl, thiram, acetochlor, and propiconazole). These replicate data, coupled with internal replicates designed within the blinded ToxCast chemical library, provided additional data to evaluate interindividual differences between hepatocyte preparations and their potential impact on chemical profiles.Cell morphology and integrity were evaluated using phase-contrast microscopy as an indicator of hepatocyte cell health (Tyson & Green, 1987). Cultures for each treatment group (i.e., media, vehicle [0.2% DMSO], positive control inducers [multiple concentrations], and the ToxCast chemicals [multiple concentrations]) were observed and cell morphology was assessed relative to vehicle control cultures at each harvest time point (0, 6, 24, or 48 h). […] Images were evaluated at the conclusion of the study to assess changes in cell integrity and account for the effects of chemical exposure on uncharacteristic changes in concentration-dependent gene expression profiles. The results from these determinations of apparent cytotoxicity were annotated (yes/no) alongside the corresponding qNPA data for reference.At the conclusion of each treatment period, hepatocyte cultures (96-well) were washed with 1 volume of HBSS, lysed by addition of 25 ul ArrayPlate lysis buffer (HTG, Tucson, AZ), and 70 ul/well of Denaturation Oil, denatured by incubation at 95C for 10 min, and frozen at approximately -70C until analysis by nuclease protection assay (qNPA) (Roberts et al., 2007). For qNPA analysis, cell lysates were thawed at 50C for approximately 30 min, qNPA probes were added, and samples were incubated at 95C for 10 min to begin the detection process by denaturing the target RNA, dissociating the duplexes and secondary structure hybridization. At the conclusion of the hybridization period, S1 nuclease reagent was added to each sample to digest all nonprotected nucleotides at 50C for 60-90 min. […]

SMILES | AC50 | outcome
CC(C)Nc1nc(Cl)nc(NC(C)C)n1 | 0.163 µM (active) | –
CC1(C)C(C=C(Cl)Cl)C1C(=O)OC(C#N)c1cccc(Oc2ccccc2)c1 (stereo not given) | 2.15 µM (active) | –
CCN(CC)C(=O)C(C)Oc1cccc2ccccc12 (stereo not given) | 4.15 µM (active) | –
CC1(C)CON(Cc2ccccc2Cl)C1=O | – | inactive
COCC(C)N(C(=O)CCl)c1c(C)csc1C (stereo not given) | – | inactive
Cc1ccc(N=CN(C)C=Nc2ccc(C)cc2C)c(C)c1 | – | inactive
Nc1c(Cl)c(Cl)nc(C(=O)O)c1Cl | 33 µM (active) | –
CCOC(=O)C(C)OC(=O)c1cc(Oc2ccc(C(F)(F)F)cc2Cl)ccc1[N+](=O)[O-] (stereo not given) | 4.81 µM (active) | –
C=C(C)CN(CC)c1c([N+](=O)[O-])cc(C(F)(F)F)cc1[N+](=O)[O-] | – | inactive
CCCN(CC)CC1COC2(CCC(C(C)(C)C)CC2)O1 (stereo not given) | – | inactive
CC1(C)CCC(=Cc2ccc(Cl)cc2)C1(O)Cn1cncn1 (stereo not given) | – | inactive
Nc1c(Cl)c(F)nc(OCC(=O)O)c1Cl | – | inactive
COC(=O)NC(=S)Nc1ccccc1NC(=S)NC(=O)OC | – | inactive
Cc1nc(N(C)C)nc(OC(=O)N(C)C)c1C | 3.8 µM (active) | –
OC(c1ccc(Cl)cc1)(c1ccc(Cl)cc1)C(Cl)(Cl)Cl | – | inactive
CNC(=O)N(C)c1nnc(C(C)(C)C)s1 | – | inactive
COCC(=O)N(c1c(C)cccc1C)C(C)C(=O)OC (stereo not given) | – | inactive
CCOc1cc(C(C)(C)C)ccc1C1COC(c2c(F)cccc2F)=N1 (stereo not given) | – | inactive
CC(C)N1C(=O)N(c2ccccc2)CSC1=NC(C)(C)C | – | inactive
C=CCOC(=O)C(C)(C)OC(=O)c1cc(-n2c(=O)cc(C(F)(F)F)n(C)c2=O)ccc1Cl | – | inactive

SMILES | AC50 | outcome
CC1(C)C(C(=O)OC(C#N)c2cccc(Oc3ccccc3)c2)C1(C)C (stereo not given) | – | inactive
CCNC(=O)NC(=O)C(C#N)=NOC | – | inactive
CC(C)Oc1cccc(NC(=O)c2ccccc2C(F)(F)F)c1 | – | inactive
CCOc1nc(F)cc2nc(S(=O)(=O)Nc3c(Cl)cccc3Cl)nn12 | – | inactive
COP(=O)(OC)O/C(C)=C/C(=O)N(C)C | – | inactive
COC(=O)c1c(C(F)F)nc(C(F)(F)F)c(C2=NCCS2)c1CC(C)C | 0.665 µM (active) | –
COP(=S)(OC)Oc1ccc([N+](=O)[O-])c(C)c1 | 3.34 µM (active) | –
O=C(Nc1ccccc1-c1ccc(Cl)cc1)c1cccnc1Cl | 2.34 µM (active) | –
N#Cc1c[nH]cc1-c1cccc2c1OC(F)(F)O2 | 0.554 µM (active) | –
Cc1cnc(C2=NC(C)(C(C)C)C(=O)N2)c(C(=O)O)c1 (stereo not given) | – | inactive
CC(C)(C)C(=O)C(Oc1ccc(Cl)cc1)n1cncn1 (stereo not given) | 12.4 µM (active) | –
CCN(CC)c1nc(C)cc(OP(=S)(OC)OC)n1 | 5.69 µM (active) | –
CNC(=O)Oc1cccc2ccccc12 | 6.08 µM (active) | –
CC(C)C1(C)N=C(c2ncccc2C(=O)O)NC1=O (stereo not given) | 1.89 µM (active) | –
O=P(O)(O)CCCl | – | inactive
CCNP(=S)(OC)O/C(C)=C/C(=O)OC(C)C (stereo not given) | 3.56 µM (active) | –
CC(C)N1C(=O)c2ccccc2NS1(=O)=O | – | inactive
CCC(C)n1c(=O)[nH]c(C)c(Br)c1=O (stereo not given) | 9.68 µM (active) | –
CCOc1nc(C(Cl)(Cl)Cl)ns1 | – | inactive
CSC(=O)c1c(C(F)F)nc(C(F)(F)F)c(C(=O)SC)c1CC(C)C | – | inactive
